# Experimental data taken from PubChem BioAssay AID2284088 (EPA ToxCast).
# Activity calls are given as the source filed them. The calls were made as follows: active = hit-call score of the fitted dose curve at least 0.9, where 1 is the maximum; inactive = score below 0.9.
# Target: human FLT4 Receptor Tyrosine Kinase, FLT4 (gene 2324) (UniProt P35916)
# Assay: ERF_FR_ENZ_hFLT4: Eurofins (ERF) Enzymatic Radiometric [Km ATP] KinaseProfiler LeadHunter Assay for human FLT4 Receptor Tyrosine Kinase
# Protocol: ERF_FR_ENZ_hFLT4 is a biochemical, single-readout assay that uses extracted gene-proteins in a cell-free assay. Measurements were taken 1.5 hour after chemical dosing in a 96-well plate. See FLT4 Human RTK Kinase Enzymatic LANCE Assay [Km ATP], Cerep.ERF_FR_ENZ_hFLT4 is an assay component calculated from the ERF_FR_ENZ_hFLT4 assay. It is designed to measure enzyme activity using a type of enzyme reporter as detected by fluorescence intensity with LANCE technology.Data from the assay component ERF_FR_ENZ_hFLT4 was analyzed at the assay endpoint, ERF_FR_ENZ_hFLT4, in the positive analysis fitting direction relative to DMSO as the negative control and baseline of activity. Using a type of enzyme reporter, loss-of-signal activity can be used to understand changes in enzymatic activity as they relate to gene FLT4. To generalize the intended target to other relatable targets, this assay endpoint is annotated to the kinase intended target family, where the subfamily is receptor tyrosine kinase.
# Flt4 (h) is incubated with 8 mM MOPS pH 7.0, 0.2 mM EDTA, 500 uM […], 10 mM MgAcetate and [gamma-33P]-ATP (specific activity and concentration as required). The reaction is initiated by the addition of the Mg/ATP mix. After incubation for 40 minutes at room temperature, the reaction is stopped by the addition of phosphoric acid to a concentration of 0.5%. […]
# human FLT4 Receptor Tyrosine Kinase, FLT4 (gene 2324), sequence (P35916 whole entry, looked up): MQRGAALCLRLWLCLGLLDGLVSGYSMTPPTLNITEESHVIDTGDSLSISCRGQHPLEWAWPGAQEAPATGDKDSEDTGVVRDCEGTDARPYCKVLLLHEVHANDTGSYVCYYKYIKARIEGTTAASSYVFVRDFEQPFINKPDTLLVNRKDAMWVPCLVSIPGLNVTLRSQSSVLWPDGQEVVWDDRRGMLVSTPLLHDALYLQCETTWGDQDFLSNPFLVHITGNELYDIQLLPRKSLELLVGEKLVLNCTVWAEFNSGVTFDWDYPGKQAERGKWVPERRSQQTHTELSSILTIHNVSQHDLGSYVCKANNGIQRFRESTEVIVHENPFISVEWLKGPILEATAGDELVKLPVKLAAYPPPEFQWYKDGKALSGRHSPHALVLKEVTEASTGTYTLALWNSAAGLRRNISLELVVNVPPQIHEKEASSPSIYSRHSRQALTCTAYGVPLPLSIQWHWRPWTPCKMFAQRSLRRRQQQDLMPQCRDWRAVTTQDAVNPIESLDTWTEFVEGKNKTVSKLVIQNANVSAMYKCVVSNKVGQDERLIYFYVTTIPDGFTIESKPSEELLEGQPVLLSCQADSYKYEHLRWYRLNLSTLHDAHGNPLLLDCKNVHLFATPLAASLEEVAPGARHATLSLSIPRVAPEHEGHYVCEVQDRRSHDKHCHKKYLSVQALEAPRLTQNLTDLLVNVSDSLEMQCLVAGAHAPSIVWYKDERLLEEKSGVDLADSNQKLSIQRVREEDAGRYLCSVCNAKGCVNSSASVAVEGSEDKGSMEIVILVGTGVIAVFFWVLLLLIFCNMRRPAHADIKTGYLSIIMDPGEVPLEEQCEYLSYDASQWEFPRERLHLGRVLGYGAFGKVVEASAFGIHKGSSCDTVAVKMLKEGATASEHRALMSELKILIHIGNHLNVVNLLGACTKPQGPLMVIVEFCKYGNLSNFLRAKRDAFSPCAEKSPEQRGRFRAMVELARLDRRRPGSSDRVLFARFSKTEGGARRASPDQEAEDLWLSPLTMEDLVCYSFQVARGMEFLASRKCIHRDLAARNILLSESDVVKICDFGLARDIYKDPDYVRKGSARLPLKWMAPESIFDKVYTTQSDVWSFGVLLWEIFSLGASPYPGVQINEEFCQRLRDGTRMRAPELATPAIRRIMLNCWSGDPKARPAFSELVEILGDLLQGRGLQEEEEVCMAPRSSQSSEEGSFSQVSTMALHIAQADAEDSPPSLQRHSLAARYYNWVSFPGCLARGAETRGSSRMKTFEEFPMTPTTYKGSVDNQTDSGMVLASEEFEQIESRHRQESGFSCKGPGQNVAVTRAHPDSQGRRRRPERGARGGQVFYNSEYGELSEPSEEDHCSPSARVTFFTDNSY
row,Compound,AC50
1,O=C(/C=C/c1ccc(O)cc1)CC(=O)/C=C/c1ccc(O)cc1,1910 nM (active)
